Laboratory results reported in publication PMC7862700, “An all-to-all approach to the identification of sequence-specific readers for epigenetic DNA modifications on cytosine”.

What was measured:
Test in all cases: DAPPL (digital affinity profiling via proximity ligation, sequencing); 10 mM Tris-HCl pH 7.5, 50 mM NaCl, 1 mM DTT, 4% glycerol, room temperature, 30 min; GST-TFs on glutathione beads, 16-mer random dsDNA library, 0.1% formaldehyde crosslink after washing; high values mean tight binding
FEV = target: T1, FEV (Homo sapiens, UniProt Q99581 1-238); conditions: protein: recombinant; tags: N-terminal GST; dsDNA, one strand shown
T1 sequence: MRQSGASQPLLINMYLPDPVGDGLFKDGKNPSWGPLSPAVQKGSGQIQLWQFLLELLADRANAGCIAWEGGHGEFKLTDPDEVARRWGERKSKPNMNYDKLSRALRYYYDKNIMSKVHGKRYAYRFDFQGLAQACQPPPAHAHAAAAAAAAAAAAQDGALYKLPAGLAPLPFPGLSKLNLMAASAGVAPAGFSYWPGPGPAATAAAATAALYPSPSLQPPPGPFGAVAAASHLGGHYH
Method in brief: (§1)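 After expression in yeast as GST fusions, human transcription factors were bound to glutathione beads, DNA-barcoded and mixed with a tag-only sample. The pools were incubated with 200 nmole of a 16-mer random double-stranded DNA library in Tris/NaCl/DTT/glycerol buffer (30 min, room temperature), washed and crosslinked with 0.1% formaldehyde. Proximity ligation with BsaI/T4 ligase ran for 1 h at 37 °C, before PCR amplification and sequencing on an Illumina NextSeq500. Binding signal is a hexamer's read frequency for a factor divided by its frequency for the tag-only sample.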

ETV5 = ETV5 (Homo sapiens, UniProt P41161 1-510); conditions: protein: recombinant; tags: N-terminal GST; dsDNA, one strand shown
Sequence of ETV5 (P41161 whole entry): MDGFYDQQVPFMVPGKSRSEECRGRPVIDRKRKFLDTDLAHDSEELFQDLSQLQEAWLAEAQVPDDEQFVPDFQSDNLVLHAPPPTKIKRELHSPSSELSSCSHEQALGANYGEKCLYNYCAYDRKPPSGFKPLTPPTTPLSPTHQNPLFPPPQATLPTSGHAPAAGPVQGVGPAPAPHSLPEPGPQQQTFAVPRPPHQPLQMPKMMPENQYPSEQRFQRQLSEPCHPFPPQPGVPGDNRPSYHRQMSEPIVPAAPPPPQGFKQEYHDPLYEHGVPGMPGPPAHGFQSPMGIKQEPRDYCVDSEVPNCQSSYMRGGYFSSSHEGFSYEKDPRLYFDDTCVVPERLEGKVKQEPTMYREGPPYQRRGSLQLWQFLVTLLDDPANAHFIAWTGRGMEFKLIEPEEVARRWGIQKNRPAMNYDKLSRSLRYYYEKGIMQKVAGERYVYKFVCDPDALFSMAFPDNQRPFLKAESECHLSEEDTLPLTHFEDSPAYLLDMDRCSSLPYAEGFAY
Method in brief: as §1

HSF1 = HSF1 (Homo sapiens, UniProt Q00613 1-529); conditions: protein: recombinant; tags: N-terminal GST; chain copies: 3; dsDNA, one strand shown
Sequence of HSF1 (Q00613 whole entry): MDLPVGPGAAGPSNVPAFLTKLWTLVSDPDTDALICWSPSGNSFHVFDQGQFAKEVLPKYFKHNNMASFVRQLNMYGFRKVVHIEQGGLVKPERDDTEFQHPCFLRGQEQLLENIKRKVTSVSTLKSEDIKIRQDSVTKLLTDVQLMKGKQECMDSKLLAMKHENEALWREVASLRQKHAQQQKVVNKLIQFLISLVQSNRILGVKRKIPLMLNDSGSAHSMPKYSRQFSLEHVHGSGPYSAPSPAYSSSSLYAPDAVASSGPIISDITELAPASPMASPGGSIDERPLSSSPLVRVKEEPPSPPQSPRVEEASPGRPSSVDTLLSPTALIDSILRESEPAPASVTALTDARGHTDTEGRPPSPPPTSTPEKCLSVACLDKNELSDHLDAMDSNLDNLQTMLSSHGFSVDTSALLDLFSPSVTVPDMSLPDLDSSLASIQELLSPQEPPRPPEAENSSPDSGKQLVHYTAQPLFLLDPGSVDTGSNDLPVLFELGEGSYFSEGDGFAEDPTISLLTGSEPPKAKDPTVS
Method in brief: as §1

SPIC = target: T2, SPIC (Homo sapiens, UniProt Q8N5J4 1-248); conditions: protein: recombinant; tags: N-terminal GST; dsDNA, one strand shown
T2 sequence: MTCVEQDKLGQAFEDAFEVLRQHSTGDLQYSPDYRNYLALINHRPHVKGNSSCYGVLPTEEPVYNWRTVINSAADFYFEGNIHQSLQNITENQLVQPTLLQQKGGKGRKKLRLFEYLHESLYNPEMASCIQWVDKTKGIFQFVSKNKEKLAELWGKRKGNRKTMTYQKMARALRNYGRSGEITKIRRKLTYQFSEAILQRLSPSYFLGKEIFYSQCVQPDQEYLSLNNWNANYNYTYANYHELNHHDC
Method in brief: as §1

ELF4 = ELF4 (Homo sapiens, UniProt Q99607 1-663); conditions: protein: recombinant; tags: N-terminal GST; dsDNA, one strand shown
Sequence of ELF4 (Q99607 whole entry): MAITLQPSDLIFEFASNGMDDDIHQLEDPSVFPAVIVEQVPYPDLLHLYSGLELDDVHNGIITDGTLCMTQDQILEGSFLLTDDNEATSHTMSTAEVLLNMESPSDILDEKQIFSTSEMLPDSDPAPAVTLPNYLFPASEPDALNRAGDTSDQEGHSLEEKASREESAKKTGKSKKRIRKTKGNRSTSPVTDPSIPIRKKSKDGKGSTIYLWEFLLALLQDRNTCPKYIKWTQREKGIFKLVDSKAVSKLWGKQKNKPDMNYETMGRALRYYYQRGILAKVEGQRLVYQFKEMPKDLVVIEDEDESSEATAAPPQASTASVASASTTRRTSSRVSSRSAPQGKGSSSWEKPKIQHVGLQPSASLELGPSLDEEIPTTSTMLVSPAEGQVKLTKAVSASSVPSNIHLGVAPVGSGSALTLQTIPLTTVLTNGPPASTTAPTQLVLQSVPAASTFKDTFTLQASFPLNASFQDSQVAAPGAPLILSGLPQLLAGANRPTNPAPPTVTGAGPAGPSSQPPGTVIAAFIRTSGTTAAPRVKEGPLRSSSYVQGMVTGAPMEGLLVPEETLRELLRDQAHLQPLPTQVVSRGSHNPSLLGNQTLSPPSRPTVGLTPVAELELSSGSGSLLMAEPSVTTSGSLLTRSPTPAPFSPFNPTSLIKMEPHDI
Method in brief: as §1

ELK4 = target: T3, ELK4 (Homo sapiens, UniProt P28324-2 1-405); conditions: protein: recombinant; tags: N-terminal GST; dsDNA, one strand shown
T3 sequence: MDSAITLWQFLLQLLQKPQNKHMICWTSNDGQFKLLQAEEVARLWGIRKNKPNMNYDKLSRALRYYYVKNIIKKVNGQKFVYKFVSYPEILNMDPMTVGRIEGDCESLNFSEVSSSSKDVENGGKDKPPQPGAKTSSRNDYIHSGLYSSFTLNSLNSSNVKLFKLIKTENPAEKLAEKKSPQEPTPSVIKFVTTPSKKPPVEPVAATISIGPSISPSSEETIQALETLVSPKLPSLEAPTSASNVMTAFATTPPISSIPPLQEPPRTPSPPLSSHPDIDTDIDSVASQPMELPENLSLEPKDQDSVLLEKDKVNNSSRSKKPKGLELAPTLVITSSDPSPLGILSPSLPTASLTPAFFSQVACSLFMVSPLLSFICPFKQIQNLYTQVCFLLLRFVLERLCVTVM
Method in brief: as §1

ETV2 = target: T4, ETV2 (Homo sapiens, UniProt O00321 1-342); conditions: protein: recombinant; tags: N-terminal GST; dsDNA, one strand shown
T4 sequence: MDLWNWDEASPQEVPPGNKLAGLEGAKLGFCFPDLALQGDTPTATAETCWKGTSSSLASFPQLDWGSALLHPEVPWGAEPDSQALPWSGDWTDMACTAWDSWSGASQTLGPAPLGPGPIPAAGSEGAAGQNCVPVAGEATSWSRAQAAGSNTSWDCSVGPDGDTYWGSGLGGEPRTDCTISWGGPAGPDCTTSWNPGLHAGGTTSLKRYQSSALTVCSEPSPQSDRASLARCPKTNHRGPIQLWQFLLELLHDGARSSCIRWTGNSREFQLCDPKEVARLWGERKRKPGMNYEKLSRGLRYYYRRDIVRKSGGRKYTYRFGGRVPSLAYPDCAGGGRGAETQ
Method in brief: as §1

ELF3 = target: T5, ELF3 (Homo sapiens, UniProt P78545 1-371); conditions: protein: recombinant; tags: N-terminal GST; dsDNA, one strand shown
T5 sequence: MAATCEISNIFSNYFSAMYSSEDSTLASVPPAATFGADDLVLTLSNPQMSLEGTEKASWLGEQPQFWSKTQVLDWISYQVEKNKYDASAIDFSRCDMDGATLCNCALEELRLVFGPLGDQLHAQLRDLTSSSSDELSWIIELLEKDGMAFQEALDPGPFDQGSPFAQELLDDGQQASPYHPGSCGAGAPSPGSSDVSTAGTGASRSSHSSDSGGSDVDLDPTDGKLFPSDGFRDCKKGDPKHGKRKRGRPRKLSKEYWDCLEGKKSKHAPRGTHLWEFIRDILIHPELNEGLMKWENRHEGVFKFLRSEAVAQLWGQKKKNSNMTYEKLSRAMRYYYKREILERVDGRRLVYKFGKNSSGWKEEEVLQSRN
Method in brief: as §1

CRX = CRX (Homo sapiens, UniProt O43186 1-299); conditions: protein: recombinant; tags: N-terminal GST; dsDNA, one strand shown
Sequence of CRX (O43186 whole entry): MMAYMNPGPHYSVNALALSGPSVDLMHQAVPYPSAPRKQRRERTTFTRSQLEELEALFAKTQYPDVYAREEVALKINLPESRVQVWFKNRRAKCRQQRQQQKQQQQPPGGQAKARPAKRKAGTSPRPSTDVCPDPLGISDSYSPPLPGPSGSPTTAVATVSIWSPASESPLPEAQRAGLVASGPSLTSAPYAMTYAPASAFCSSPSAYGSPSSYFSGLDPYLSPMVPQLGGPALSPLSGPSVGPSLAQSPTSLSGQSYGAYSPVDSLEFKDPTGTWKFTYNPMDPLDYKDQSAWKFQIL
Method in brief: as §1

ETV1 = ETV1 (Homo sapiens, UniProt P50549 1-477); conditions: protein: recombinant; tags: N-terminal GST; dsDNA, one strand shown
Sequence of ETV1 (P50549 whole entry): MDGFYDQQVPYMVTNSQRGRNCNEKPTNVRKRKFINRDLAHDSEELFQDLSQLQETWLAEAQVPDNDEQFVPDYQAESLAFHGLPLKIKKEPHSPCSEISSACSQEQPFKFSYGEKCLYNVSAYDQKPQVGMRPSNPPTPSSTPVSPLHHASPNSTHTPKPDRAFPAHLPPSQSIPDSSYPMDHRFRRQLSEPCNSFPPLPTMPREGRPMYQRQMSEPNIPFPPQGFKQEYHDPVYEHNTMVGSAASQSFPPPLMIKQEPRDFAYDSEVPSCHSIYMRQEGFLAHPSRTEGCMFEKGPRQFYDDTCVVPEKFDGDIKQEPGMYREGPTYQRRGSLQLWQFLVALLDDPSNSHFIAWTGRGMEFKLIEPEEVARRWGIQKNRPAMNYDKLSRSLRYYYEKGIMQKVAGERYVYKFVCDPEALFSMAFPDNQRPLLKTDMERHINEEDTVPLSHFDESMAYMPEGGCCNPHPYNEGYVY
Method in brief: as §1

ERF = target: T6, ERF (Homo sapiens, UniProt P50548 1-548); conditions: protein: recombinant; tags: N-terminal GST; dsDNA, one strand shown
T6 sequence: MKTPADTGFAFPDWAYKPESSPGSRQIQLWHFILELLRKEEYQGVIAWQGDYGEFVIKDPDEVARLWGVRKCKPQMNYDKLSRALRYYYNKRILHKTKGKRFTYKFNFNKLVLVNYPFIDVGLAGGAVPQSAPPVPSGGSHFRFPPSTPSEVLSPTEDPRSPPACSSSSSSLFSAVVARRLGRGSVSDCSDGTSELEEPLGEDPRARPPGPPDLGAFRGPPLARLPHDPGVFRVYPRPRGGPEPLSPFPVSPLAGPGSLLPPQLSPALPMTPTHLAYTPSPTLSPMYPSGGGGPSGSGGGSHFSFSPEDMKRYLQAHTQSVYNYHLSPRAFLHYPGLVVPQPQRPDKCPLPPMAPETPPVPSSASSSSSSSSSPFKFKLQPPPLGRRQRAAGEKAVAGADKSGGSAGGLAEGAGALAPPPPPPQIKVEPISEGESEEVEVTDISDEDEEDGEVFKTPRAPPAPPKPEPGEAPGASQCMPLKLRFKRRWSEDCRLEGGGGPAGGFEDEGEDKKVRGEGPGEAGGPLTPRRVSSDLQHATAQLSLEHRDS
Method in brief: as §1

ETV3L = target: T7, ETV3L (Homo sapiens, UniProt Q6ZN32 1-361); conditions: protein: recombinant; tags: N-terminal GST; dsDNA, one strand shown
T7 sequence: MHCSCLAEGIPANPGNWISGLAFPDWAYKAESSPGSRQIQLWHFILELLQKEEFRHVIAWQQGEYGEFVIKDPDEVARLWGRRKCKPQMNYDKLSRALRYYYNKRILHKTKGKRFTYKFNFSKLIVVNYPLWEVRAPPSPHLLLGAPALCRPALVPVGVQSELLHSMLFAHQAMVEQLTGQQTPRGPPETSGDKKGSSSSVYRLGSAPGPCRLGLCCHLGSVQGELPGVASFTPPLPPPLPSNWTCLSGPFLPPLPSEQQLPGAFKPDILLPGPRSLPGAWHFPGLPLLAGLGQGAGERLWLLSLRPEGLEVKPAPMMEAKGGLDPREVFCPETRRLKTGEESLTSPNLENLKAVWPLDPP
Method in brief: as §1

ETS2 = target: T8, ETS2 (Homo sapiens, UniProt P15036 1-469); conditions: protein: recombinant; tags: N-terminal GST; dsDNA, one strand shown
T8 sequence: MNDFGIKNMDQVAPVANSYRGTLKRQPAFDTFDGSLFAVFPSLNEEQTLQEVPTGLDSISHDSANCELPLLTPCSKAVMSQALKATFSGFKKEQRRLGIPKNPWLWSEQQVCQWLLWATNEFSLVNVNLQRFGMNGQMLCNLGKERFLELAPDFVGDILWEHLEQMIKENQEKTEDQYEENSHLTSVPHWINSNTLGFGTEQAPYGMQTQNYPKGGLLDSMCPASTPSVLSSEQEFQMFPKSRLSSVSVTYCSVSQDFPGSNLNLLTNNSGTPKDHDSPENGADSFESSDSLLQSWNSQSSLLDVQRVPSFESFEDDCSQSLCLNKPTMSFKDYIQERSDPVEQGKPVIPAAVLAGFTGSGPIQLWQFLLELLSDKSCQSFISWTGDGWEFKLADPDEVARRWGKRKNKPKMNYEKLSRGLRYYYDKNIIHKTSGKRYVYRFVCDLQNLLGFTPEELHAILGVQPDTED
Method in brief: as §1

SPDEF = target: T9, SPDEF (Homo sapiens, UniProt O95238 1-335); conditions: protein: recombinant; tags: N-terminal GST; dsDNA, one strand shown
T9 sequence: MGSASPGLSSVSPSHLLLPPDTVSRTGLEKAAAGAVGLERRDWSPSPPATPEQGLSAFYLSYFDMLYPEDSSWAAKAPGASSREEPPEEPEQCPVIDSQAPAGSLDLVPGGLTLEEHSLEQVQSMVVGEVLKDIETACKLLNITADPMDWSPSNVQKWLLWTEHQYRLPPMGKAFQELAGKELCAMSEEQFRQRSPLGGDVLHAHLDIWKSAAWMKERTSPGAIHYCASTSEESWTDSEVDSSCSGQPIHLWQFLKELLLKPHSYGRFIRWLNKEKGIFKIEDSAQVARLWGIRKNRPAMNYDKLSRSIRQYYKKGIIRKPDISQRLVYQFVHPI
Method in brief: as §1

ETV7 = target: T10, ETV7 (Homo sapiens, UniProt Q9Y603 1-341); conditions: protein: recombinant; tags: N-terminal GST; dsDNA, one strand shown
T10 sequence: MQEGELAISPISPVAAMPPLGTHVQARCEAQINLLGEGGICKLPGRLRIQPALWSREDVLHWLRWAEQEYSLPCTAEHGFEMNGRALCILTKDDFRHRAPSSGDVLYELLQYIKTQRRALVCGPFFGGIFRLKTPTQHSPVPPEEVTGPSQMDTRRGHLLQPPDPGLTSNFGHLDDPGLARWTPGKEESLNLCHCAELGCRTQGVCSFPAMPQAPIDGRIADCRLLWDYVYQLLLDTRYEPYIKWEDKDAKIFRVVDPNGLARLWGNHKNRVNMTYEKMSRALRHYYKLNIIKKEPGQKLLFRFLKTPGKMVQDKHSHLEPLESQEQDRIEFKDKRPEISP
Method in brief: as §1

ELF5 = target: T11, ELF5 (Homo sapiens, UniProt Q9UKW6-2 1-255); conditions: protein: recombinant; tags: N-terminal GST; dsDNA, one strand shown
T11 sequence: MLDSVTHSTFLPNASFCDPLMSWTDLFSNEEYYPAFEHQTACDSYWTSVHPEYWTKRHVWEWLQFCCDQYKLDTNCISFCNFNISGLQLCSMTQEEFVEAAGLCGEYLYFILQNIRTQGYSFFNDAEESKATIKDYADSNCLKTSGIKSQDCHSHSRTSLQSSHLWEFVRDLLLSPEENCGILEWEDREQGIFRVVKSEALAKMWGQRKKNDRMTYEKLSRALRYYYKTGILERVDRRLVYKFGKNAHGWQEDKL
Method in brief: as §1

ETV3 = target: T12, ETV3 (Homo sapiens, UniProt P41162-2 1-143); conditions: protein: recombinant; tags: N-terminal GST; dsDNA, one strand shown
T12 sequence: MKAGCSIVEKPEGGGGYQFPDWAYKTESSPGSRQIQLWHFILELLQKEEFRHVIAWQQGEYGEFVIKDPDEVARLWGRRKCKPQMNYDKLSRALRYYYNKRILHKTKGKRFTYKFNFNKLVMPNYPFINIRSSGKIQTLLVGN
Method in brief: as §1

ETV6 = ETV6 (Homo sapiens, UniProt P41212 1-452); conditions: protein: recombinant; tags: N-terminal GST; dsDNA, one strand shown
Sequence of ETV6 (P41212 whole entry): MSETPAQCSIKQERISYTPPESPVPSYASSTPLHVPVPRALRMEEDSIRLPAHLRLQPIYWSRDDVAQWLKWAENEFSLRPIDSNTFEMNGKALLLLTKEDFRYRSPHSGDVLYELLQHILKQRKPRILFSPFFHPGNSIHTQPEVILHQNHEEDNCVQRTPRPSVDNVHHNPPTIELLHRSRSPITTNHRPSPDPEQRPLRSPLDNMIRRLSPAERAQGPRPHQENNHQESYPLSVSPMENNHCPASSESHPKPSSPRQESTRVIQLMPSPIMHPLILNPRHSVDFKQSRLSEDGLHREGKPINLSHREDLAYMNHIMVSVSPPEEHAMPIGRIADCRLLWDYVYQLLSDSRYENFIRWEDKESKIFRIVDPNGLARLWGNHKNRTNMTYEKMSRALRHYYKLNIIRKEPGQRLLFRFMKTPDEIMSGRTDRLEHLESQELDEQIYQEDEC
Method in brief: as §1

**Q.** AATGCT was tested. Which binding signal (FEV) did it give?
**A.** 1.2 fold enrichment (6-mer frequency, TF over GST control)

**Q.** And the binding signal (ETV5)?
**A.** 1.27 fold enrichment (6-mer frequency, TF over GST control)

**Q.** What about the binding signal (HSF1) of the same sequence?
**A.** 1.29 fold enrichment (6-mer frequency, TF over GST control)

**Q.** And the binding signal (SPIC)?
**A.** 1.24 fold enrichment (6-mer frequency, TF over GST control)

**Q.** And the binding signal (ELF4)?
**A.** 1.25 fold enrichment (6-mer frequency, TF over GST control)

**Q.** What about the binding signal (ELK4) of the same sequence?
**A.** 1.3 fold enrichment (6-mer frequency, TF over GST control)

**Q.** And the binding signal (ETV2)?
**A.** 1.3 fold enrichment (6-mer frequency, TF over GST control)

**Q.** And the binding signal (ELF3)?
**A.** 1.21 fold enrichment (6-mer frequency, TF over GST control)

**Q.** And the binding signal (CRX)?
**A.** 1.26 fold enrichment (6-mer frequency, TF over GST control)

**Q.** And the binding signal (ETV1)?
**A.** 1.24 fold enrichment (6-mer frequency, TF over GST control)

**Q.** And the binding signal (ERF)?
**A.** 1.16 fold enrichment (6-mer frequency, TF over GST control)

**Q.** What about the binding signal (ETV3L) of the same sequence?
**A.** 1.15 fold enrichment (6-mer frequency, TF over GST control)

**Q.** And the binding signal (ETS2)?
**A.** 1.2 fold enrichment (6-mer frequency, TF over GST control)

**Q.** And the binding signal (SPDEF)?
**A.** 1.11 fold enrichment (6-mer frequency, TF over GST control)

**Q.** What about the binding signal (ETV7) of the same sequence?
**A.** 1.1 fold enrichment (6-mer frequency, TF over GST control)

**Q.** And the binding signal (ELF5)?
**A.** 1.24 fold enrichment (6-mer frequency, TF over GST control)

**Q.** What about the binding signal (ETV3) of the same sequence?
**A.** 1.14 fold enrichment (6-mer frequency, TF over GST control)

**Q.** What about the binding signal (ETV6) of the same sequence?
**A.** 1.32 fold enrichment (6-mer frequency, TF over GST control)
